Rows were chosen to be rich in hits. Some 1.3% of all compounds tested hit in one or more screens of this group.
BCLXL inh: Bcl-xL (human) inhibition | inhibition, % at 10.9 µM | Q07817 | actives 0.7% (n = 320,000) | AID 2129 | GST-Bcl-xL / FITC-Bim BH3 peptide fluorescence polarization;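 active means inhibition above the mean of all tested compounds plus 3 SD, cutoff set per campaign, cut at about 30% in these data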;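 further: 0% = DMSO wells and 100% = unlabeled Bim-BH3 peptide competitor; inhibitors lower millipolarization by displacing the labeled peptide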
Target sequence (Q07817 whole entry, looked up): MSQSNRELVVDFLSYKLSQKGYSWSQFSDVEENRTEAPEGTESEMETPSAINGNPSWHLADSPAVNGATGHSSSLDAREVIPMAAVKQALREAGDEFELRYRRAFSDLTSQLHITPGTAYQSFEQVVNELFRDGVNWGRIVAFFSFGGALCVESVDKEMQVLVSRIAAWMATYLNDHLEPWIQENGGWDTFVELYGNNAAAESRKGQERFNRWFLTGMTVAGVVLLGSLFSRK
EBV gp42 inh: blocks Epstein-Barr virus glycoprotein 42 binding. Q1HVG2. Fluorescence polarization binding assay, mP read-out. inhibition, % (tested at 21.74 µM). actives 0.42% (n = 220,000); in the data active means inhibition above about 50%
GLD-1 RNA inh: GLD-1-TGE RNA interaction inhibition (C. elegans); actives 0.44% (n = 320,000); inhibition, % at 5.96 µM; purified GLD-1 + fluorescein TGE RNA, fluorescence polarization;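 active means percent inhibition above a per-plate cutoff, the plate mean of test compounds plus 3 SD, cut at about 30% in these data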;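 further: 0% = DMSO wells with GLD-1 and probe and 100% = wells lacking GLD-1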
MEX-5 binding: C. elegans MEX-5 TCR-2 RNA binding activity; Q9XUB2; MEX-5/FITC-TCR2 RNA binding, fluorescence polarization; active compounds read low; activity score (negative = inhibition of binding), % at 10 µM; actives 0.38% (n = 300,000); AID 1832;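 active means inhibition past about -25% in most replicates, and total fluorescence under double the plate's negative control median, limit read from the data; inconclusive means replicates evenly split on the limit, or fluorescence at least double controls; inactive means too little inhibition in most replicates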;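 further: 0% = DMSO and -100% = 5 µM competing unlabeled TCR2 RNA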
MCL1 BIM primary: inhibitors of human MCL1 binding to BIM-BH3 peptide; actives 0.68% (n = 320,000); GST-MCL1 / FITC-Bim-BH3 fluorescence polarization; Q07820; inhibition, % at 10.9 µM; AID 2057;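 active means inhibition above the mean inhibition of all tested compounds plus 3 SD, set per campaign, cut at about 40% in these data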;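 further: 0% = DMSO wells and 100% = unlabeled Bim-BH3 peptide control; higher means more loss of mP so more displacement of Bim peptide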
Target sequence (Q07820 whole entry, looked up): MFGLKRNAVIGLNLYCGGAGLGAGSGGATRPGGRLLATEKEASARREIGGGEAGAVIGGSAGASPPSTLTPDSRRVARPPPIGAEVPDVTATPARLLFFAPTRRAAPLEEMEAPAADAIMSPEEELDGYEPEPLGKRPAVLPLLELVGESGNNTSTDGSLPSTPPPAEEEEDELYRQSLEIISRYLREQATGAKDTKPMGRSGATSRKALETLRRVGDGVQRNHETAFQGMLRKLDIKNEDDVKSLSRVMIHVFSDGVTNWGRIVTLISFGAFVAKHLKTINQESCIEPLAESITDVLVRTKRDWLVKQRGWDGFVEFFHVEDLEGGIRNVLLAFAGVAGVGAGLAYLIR
* = called active by the depositor; ? = inconclusive; / = no result given.

SMILES	BCLXL inh	EBV gp42 inh	GLD-1 RNA inh	MEX-5 binding	MCL1 BIM primary
CC(CCc1ccccc1)NC(=O)C1CCN(C(=O)c2sccc2-n2cccc2)CC1 (centres undefined)	72.0*	4.9	2.0	1.6	-2.9
CCOC(=O)C(NCc1ccco1)(NC(=O)c1ccc(OC)cc1)C(F)(F)F (centres undefined)	5.2	118.1*	-1.7	1.9	6.7
O=C(NCc1ccccn1)c1ccc(CS(=O)(=O)Cc2ccc(Cl)cc2)o1	15.8	-10.2	13.8	-0.2	13.4
COC(=O)CCC(=O)OC1(C)C(=O)C=C2C=C(C3CC3)N(Cc3ccc4c(c3)OCO4)C=C2C1=O (centres undefined)	12.0	-0.9	16.6	-6.2	8.8
CC1CCCN(c2nc3ccccc3nc2C(C#N)S(=O)(=O)c2cccs2)C1 (centres undefined)	21.8	-1.1	9.2	-50.3*	18.1
CCc1[nH]nc2c1C1(CCN(C(=O)c3ccccc3)CC1)C(C#N)=C(N)O2	2.2	-19.4	-4.2	-1.8	-1.2
COc1ccc(C(=O)N/C(=C/c2ccccc2F)C(=O)NCCN2CCOCC2)cc1OC	4.7	/	3.8	-0.6	3.9
COc1ccccc1CN(C(=O)CCl)C(C(=O)NC1CCCCC1)c1ccncc1 (centres undefined)	30.5*	3.5	24.9	/	29.0
COCCN(CCOC)Cc1c(O)ccc2c1O/C(=C\c1ccc(C)o1)C2=O	34.4*	/	-3.9	?	24.5
COc1ccc(C2NC(=O)CCC2[N+](=O)[O-])c(OC)c1OC (centres undefined)	1.7	/	-6.1	0.7	1.5
O=c1[nH]c(Nc2ccccc2Cl)cc2ccccc12	7.0	/	2.4	-0.9	4.3
CC(=O)NN1C(=O)/C(=C\c2ccc(O)cc2)SC1=S	-13.2	-103.4	-81.3	?	-14.0
COCC(C)N1CCC(n2nccc2NC(=O)c2ccccc2Cl)CC1 (centres undefined)	5.3	/	-3.1	-4.2	1.9
O=C(O)c1cc(-c2ccco2)nc2cc3ccccc3cc12	35.1*	-8.2	-1.4	-23.5	39.1
O=C(O)c1ccccc1-c1c2cc(I)c(=O)c(I)c-2oc2c(I)c(O)c(I)cc12	109.7*	/	49.4*	/	115.3*
CCc1ccc(NC(=O)c2ccc3ncsc3c2)cc1	/	146.0*	/	-0.3	/
Cn1ncc([N+](=O)[O-])c1C(=O)N1CCCCCC1	/	/	/	1.1	/
O=C(CN1C(=O)NC2(CCOc3ccccc32)C1=O)c1ccc[nH]1 (centres undefined)	5.4	/	-0.1	-2.2	5.3
Cc1ccc2c(c1)CC1(CN2C)C(=O)OC2(CCCCC2)OC1=O	32.6*	-11.8	5.2	-1.7	6.4
Cc1oc(C(C)(C)C)cc1C(=O)N1CCN(C(c2ccccc2)c2ccccc2)CC1	7.3	-0.3	-1.4	1.0	-0.1
COC(=O)C1=C(C)N(CCCC(=O)O)C(=O)NC1c1ccccc1Cl (centres undefined)	3.7	/	6.4	1.7	-0.1
CCOC(=O)c1ccccc1NC(=O)CSc1nnnn1C1CCCCC1	5.2	-14.1	4.5	-2.4	4.4
CCN(CC)c1ccc2c(c1)oc(=O)c1c(Cl)cc(=O)oc12	-9.6	53.8*	-112.2	-0.2	-28.7
O=C1NNC(c2ccccc2)=N/C1=C\c1ccccc1	3.0	-4.9	-0.8	-1.1	4.3
O=C(NNc1ccccc1)C(=O)NNS(=O)(=O)c1ccc([N+](=O)[O-])cc1	12.3	-3.0	8.0	-35.1*	19.0
SMILES	BCLXL inh	EBV gp42 inh	GLD-1 RNA inh	MEX-5 binding	MCL1 BIM primary
COc1ccccc1OCC(=O)NNC(=O)c1ccc2c(=O)n3c(nc2c1)CCC3	5.7	/	7.1	-3.1	8.4
CC(=O)c1cc(NC(=O)c2ccc(Cl)cc2)c(=O)oc1/C=C/N(C)C	-69.1	-86.7	-151.3	-26.3*	-103.2
CNC(=O)c1cn(-c2ccccc2)c(=O)c2ccccc12	72.1*	-13.8	72.2*	-0.5	40.8*
CC[n+]1c(/C=C/c2ccc(N(C)C)cc2)ccc2ccccc21	-6.6	-56.4	-2.9	-27.3*	-13.3
NC(=O)[C@@H]1[C@@H]2C(=O)N(c3ccc(F)cc3)C(=O)[C@@H]2[C@H]2C=Cc3ccccc3N21	34.4*	31.8	20.1	-6.9	31.7
Cc1ccccc1-n1c(SC/C(O)=C(\C#N)c2nc3ccccc3[nH]2)nnc1-c1ccncc1	8.7	10.8	5.5	1.9	1.9
CCc1cccc(CC)c1NC(=O)C1CCN(C(=O)c2ccco2)CC1	2.6	/	3.0	2.2	3.7
COc1ccc2ccccc2c1-c1csc(N)n1	5.8	/	0.8	1.7	7.5
CCC(C)(C)NC(=O)C1CC(=O)N(CCc2ccc(F)cc2)C1 (centres undefined)	2.8	/	3.5	-1.0	-5.4
COc1ccc(C(=O)NC(=S)Nc2cccnc2)cc1Cl	11.8	/	52.4*	-2.1	15.0
Cc1sc(NC(=O)c2sc3nc4c(C)cccc4cc3c2N)c(C#N)c1C	7.3	9.5	-13.7	-1.5	-19.9
N#Cc1c2nc3ccccc3nc2n2cc(NC(=O)c3ccc(F)cc3)ccc12	/	105.9*	/	/	/
C=CCSc1nnc(CNC(=O)c2ccc(Cl)cc2)n1CC	0.9	4.5	9.4	2.4	-4.3
COc1cc(NC(=O)Cn2ncc3c2-c2ccccc2OC3)cc(OC)c1OC	172.1*	7.3	7.1	1.7	32.6
COc1ccccc1N1CCN(/N=C/c2cccc(Cl)c2)CC1	32.5*	/	3.5	1.0	-5.3
CCCn1nc(C(=O)Nc2ccc(S(=O)(=O)Nc3nccs3)cc2)c2ccccc2c1=O	-8.6	-5.2	-17.9	-40.8*	-14.1
Cc1ccc(-n2cnnn2)c2cccnc12	1.9	-2.3	-3.2	-2.8	1.0
CCSC1=N/C(=C\c2ccccc2)C(=O)N1	3.8	-6.0	4.4	-39.9*	-0.5
CCOC(=O)C1=C(C)N=C2c3ccccc3C(=O)C2C1c1ccc(Cl)cc1 (centres undefined)	3.1	4.5	4.7	0.1	1.5
COc1cccc(OCCn2cc(C=O)c3ccccc32)c1	-1.8	/	8.9	-27.1*	-9.1
COCc1cc(C)nc(SCC(=O)Nc2ccc3c(c2)n(C)c(=O)n3C)c1C#N	3.6	/	0.1	1.6	-2.7
CN(C)c1ccc(/C=C2\C(=N)N3C(=NC2=O)Sc2cc(S(C)(=O)=O)ccc23)cc1	-57.8	28.4	-87.5	0.3	-84.1
Cc1ccsc1/C=N/NS(=O)(=O)c1ccc([N+](=O)[O-])cc1	5.5	-10.8	2.4	2.6	11.9
O=C(c1ccccc1)c1ccc2nc(-c3ccco3)c(-c3ccco3)nc2c1	31.5*	11.5	-0.5	1.0	38.4
Cc1ccccc1CS(=O)(=O)Cc1ccc(C(=O)NCc2ccccn2)o1	31.0*	10.8	19.5	-5.7	37.0
c1ccc2sc(N3CCN(Cc4nnnn4CC4CCCO4)CC3)nc2c1 (centres undefined)	-0.5	-5.3	0.1	-2.4	1.1
CC(=O)Nc1ccc(S(=O)(=O)N2CCN(c3nc4ccccc4n3CC(C)C)CC2)cc1	/	/	/	1.1	/
COc1ccc(-n2c(O)c(/C=N/NS(=O)(=O)c3ccc(C)c([N+](=O)[O-])c3)c3ccccc3c2=O)cc1OC	40.9*	-34.6	-33.1	6.5	-95.7
CN1CCN(C2=Nc3cc(Cl)ccc3Nc3ccccc32)CC1	1.7	5.3	-0.3	0.1	-0.7

Bioassay records deposited in PubChem BioAssay by several laboratories.
